# Source: PubChem BioAssay (National Center for Advancing Translational Sciences (NCATS))
# Only some compounds are listed: those with a hit (about 0.99% of all), similar ones and a draw of the others.
# TRPV1 PAM – HTS Assay for Compounds that Act as Potentiators of the Vanilloid Receptor 1. Transient receptor potential cation channel subfamily V member 1 (Homo sapiens), Q8NER1. potentiation, % at 8.33 µM. TRPV1-expressing cells, Fluo-8 calcium influx, capsaicin EC20 potentiation. actives 0.02% (n = 320,000); in the data active means potentiation above about 80%; inconclusive means between about 30% and that limit; further: 0% is about no effect
#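 Fluo-8 calcium influx in TRPV1-expressing cells, kinetic read (ex 480/em 520 nm). Compound added and read 3 min for agonist activity, followed by capsaicin at EC20 final and 2 min further read for enhancement.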
# TRPML1 ag – qHTS for Agonists of the Human Mucolipin Transient Receptor Potential 1 (TRPML1); TRPML1-expressing cells, Ca2+ dye fluorescence, FDSS; activation, % (concentration not given with the values); Mucolipin-1 (Homo sapiens), Q9GZU1; AID 624414, 2012; actives 0.12% (n = 410,000); in the data active means activation above about 50%; inconclusive means mostly about 30% to 49%; further: 0% is about no effect
#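 Tet-induced TRPML1-DL cells, 1,500 per well, cultured overnight, were loaded with a no-wash Ca2+ dye for 45–90 min. Calcium fluorescence was recorded on the FDSS for 110 s after compound addition, before the EC80 agonist (4 uM 54-4) was added.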
# TRHR enhancer-1 – qHTS for Small Molecule Agonists and Allosteric Enhancers of Human TRH Receptor: Primary Screen for Enhancers; TRHR cells, fluo-8 calcium fluorescence, EC20 TRH enhancement; enhancement, % at 2 µM; actives 0.66% (n = 360,000); AID 493056, 2011; in the data active means enhancement above about 30%; further: 0% is about no effect
# Target sequence (P34981 whole entry, looked up): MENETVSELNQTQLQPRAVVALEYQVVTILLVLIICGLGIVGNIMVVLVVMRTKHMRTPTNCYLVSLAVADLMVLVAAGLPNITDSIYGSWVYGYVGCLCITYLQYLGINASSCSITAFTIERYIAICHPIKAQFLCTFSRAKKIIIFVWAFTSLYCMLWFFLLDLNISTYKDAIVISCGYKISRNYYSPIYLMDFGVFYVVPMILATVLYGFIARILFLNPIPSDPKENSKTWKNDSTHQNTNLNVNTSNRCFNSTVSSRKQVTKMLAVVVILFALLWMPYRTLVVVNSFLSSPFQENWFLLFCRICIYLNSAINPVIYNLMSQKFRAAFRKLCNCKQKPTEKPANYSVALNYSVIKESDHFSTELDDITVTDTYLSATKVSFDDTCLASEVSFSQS
#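 Enhancer read-out: after compound pinning and an initial kinetic agonist-mode read, an EC20 of TRH (10 nM final) was injected and fluo-8 calcium signal (Ex 480/Em 530) followed at 1 s/cycle for 100 cycles in TRHR-expressing cells.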
# TRPML1 inh – qHTS for Inhibitors of the Human Mucolipin Transient Receptor Potential 1 (TRPML1). Mucolipin-1 (Homo sapiens), Q9GZU1. TRPML1-inducible cells, Ca2+ dye fluorescence, FDSS; hits give low values; inhibition of EC80 agonist-evoked calcium signal. activity change, negative = inhibition, % (no concentration beside the values). actives 0.02% (n = 390,000). AID 624415, 2012; in the data active means activity change below about -50%; inconclusive means between about -30% and that limit;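 further: stimulus is agonist 54-4 at its EC80 concentration; on the % scale 0 is the no-effect control and ±100 the full control effect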
#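 TRPML1-DL cells, Tet-induced overnight (~16 h, 37 °C) at 1,500 cells/well, were loaded with Ca8 no-wash dye plus quencher for 45-90 min at room temperature. Compounds were pinned during FDSS kinetic reading; agonist 54-4 at EC80 (4 uM final) then added.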
# TRPV1 ag – HTS Assay for Compounds that Act as Agonists of the Vanilloid Receptor 1. TRPV1-expressing cells, Fluo-8 calcium influx, agonist mode. activation, % at 8.33 µM. actives 0.19% (n = 320,000). AID 540275, 2011; in the data active means activation above about 80%; inconclusive means between about 30% and that limit; further: 0% is about no effect
#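 Cells expressing TRPV1 were dye-loaded with Fluo-8 and read kinetically: 10 s baseline, 3 min after compound (agonist portion), then 2 min after EC20 capsaicin (allosteric enhancer portion). Calcium-bound dye fluorescence at 480/520 nm.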
# TRHR agonist-1 – qHTS for Small Molecule Agonists and Allosteric Enhancers of Human TRH Receptor: Primary Screen for Agonists | Thyrotropin-releasing hormone receptor (Homo sapiens), P34981 | TRHR cells, calcium flux fluo-8, FDSS agonist mode | activation, % at 2 µM | actives 0.18% (n = 360,000) | AID 493084, 2011; in the data active means activation above about 30%; further: 0% is about no effect
#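 TRHR-expressing cells, plated overnight in medium with 10% serum, were loaded with fluo-8 calcium dye at room temperature. After a 10 s baseline, library compound was pin-added and calcium release was recorded kinetically (ex 480/em 530) as agonist response.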
# TRHR enhancer-2 – qHTS for Small Molecule Agonists and Allosteric Enhancers of Human TRH Receptor: Confirmation Screen for Enhancers; 970 tested, under 10 active; activity change, negative = inhibition, % at 46.1 µM; TRH receptor cell assay, enhancer confirmation qHTS; AID 493076, 2011; shares compounds with TRHR enhancer-1;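 further: compound effect scored on response to added TRH at EC20 of 10 nM; 0% is about no effect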
# TRHR agonist-2 – qHTS for Small Molecule Agonists and Allosteric Enhancers of Human TRH Receptor: Confirmation Screen for Agonists; shares compounds with TRHR enhancer-1; TRHR-expressing cells, agonist activation read-out; Potency, µM (series often up to 46.1 µM), without a hit: at the highest dose activation, usual class: activators; actives 8% (n = 970); further: potency means the concentration at half of the fitted maximal effect; 0% is about no effect; nearly all actives have a fitted effect of over 75% in size
# * marks the source's active call; other numbers are inactive results; u = inconclusive; x = not tested or not shown. Unless noted, the call rests on the fitted dose curve; in most records, active means well fitted curve in the direction sought with a large enough effect; inconclusive means small, poorly fitted or top-dose-only effect, or another doubt; inactive means no such curve, though single readings can be large; an effect the other way counts as inactive or inconclusive.
SMILES,TRPV1 PAM,TRPML1 ag,TRHR enhancer-1,TRPML1 inh,TRPV1 ag,TRHR agonist-1,TRHR enhancer-2,TRHR agonist-2
C[N+](C)(C)CCCCCCC(=O)/C=N/O,-15.1,-0.7,-4.0,8.4,-6.5,0.3,x,x
COc1ccccc1N1CCN(Cc2nc3ccccc3[nH]2)CC1,2.5,0.3,50.2*,44.4,0.4,-0.1,5.0,-0.6%
Cc1[nH]c2ccccc2c1/C=N/Nc1nc(Nc2ccccc2)nc(N2CCOCC2)n1,-11.0,3.5,55.0*,-3.3,-2.1,-0.2,-1.4,-0.7%
Cc1cc2c(s1)c1cnn(Cc3cc(C(F)(F)F)ccc3F)c(=O)c1n2C,x,x,0.5,x,x,-0.1,x,x
CCCc1c(O)c2ccccc2[nH]c1=O,7.5,-0.5,0.3,-4.9,-1.1,0.1,x,x
CCCOC(=O)c1c(NC(=O)c2cc3ccccc3c(=O)o2)sc2c1CCC(C)C2 (configuration not stated),x,1.5,-1.5,-29.3,x,0.4,x,x
Cc1cc2c(s1)c1cnn(Cc3ccc(C#N)cc3)c(=O)c1n2C,x,x,2.1,x,x,0.3,x,x
O=c1ccc2cc3c4c(c2o1)CCCN4CCC3,-5.8,u,-5.4,-8.7,16.5,47.4*,u,20.6µM*
COc1ccc(NC(=O)CCNS(=O)(=O)c2cccc3nsnc23)cc1Cl,x,-0.3,2.4,-6.2,x,0.0,x,x
O=c1cc2oc3cc(O)c(O)cc3c(-c3ccccc3O)c-2cc1O,6.6,16.2,4.0,14.1,16.8,46.8*,5.0,10.3µM*
CCCCc1nn2c(=O)cc(COC(=O)c3cccc(NC(=O)CCc4ccccc4)c3)nc2s1,x,-0.8,-3.2,-13.6,x,0.8,x,x
CCOc1ccccc1CNC(=O)Cc1ccc(NC(=O)N2CCCCc3ccccc32)cc1,x,1.1,3.9,-7.8,x,1.0,x,x
CN(C(=O)Cn1nnc(-c2ccc(S(C)(=O)=O)cc2)n1)c1ccccc1,x,0.4,-3.0,21.9,x,-3.0,x,x
COc1ccccc1-n1nnnc1SCC(=O)Nc1ccccc1,-2.1,-0.7,56.4*,11.3,-2.3,0.4,-4.1,2.4%
NC(=O)NCCCC(NC(=O)c1ccc(C#CC2(O)CCCCC2)cc1)C(=O)O (configuration not stated),14.7,0.3,42.7*,0.1,-7.0,-0.1,-3.6,-0.7%
N#CNC(=Nc1cccc(C(F)(F)F)c1)SCc1ccc(C(=O)O)cc1,-14.5,2.0,46.5*,15.3,1.6,0.5,8.7,7.2%
COc1cc(/C=N/N(C)C)ccc1OC(=O)c1ccco1,10.7,0.0,41.4*,-7.5,-1.2,-0.1,2.6,-0.5%
COc1ccc(S(=O)(=O)N2CCN(c3ccc4nnc(-c5ccccc5)n4n3)CC2)cc1,-9.4,-0.8,47.6*,-9.1,0.8,-0.4,3.5,-0.7%
Nn1c(N2CCCCC2)nc2ccccc21,11.6,0.1,71.1*,-7.0,-2.1,-0.2,-1.2,4.4%
COc1ccc(-c2nc3cc(C)ccn3c2NC(=O)c2c(F)cccc2Cl)cc1,-6.4,1.7,56.4*,2.7,21.6,1.8,u,5.2%
COc1cc(CCC(=O)NCc2ccc3c(c2)CCN3C(=O)c2cccc(C)c2)cc(OC)c1OC,x,0.9,3.2,-2.8,x,-1.2,x,x
Cc1c(C(=O)Nc2ccccc2F)cnn1-c1ccccc1,-11.0,0.7,-4.9,-17.7,u,-2.3,x,x
COc1cc(/C=N/NC(N)=O)ccc1OC(=O)c1ccco1,-8.2,0.3,-2.1,24.4,4.2,0.3,x,x
CN(C)CCSc1nc(-c2ccccc2)nc2c1COC(C)(C)C2,-38.9,1.6,46.4*,0.7,13.5,0.5,1.2,2.5%
CN1OCC(S(=O)(=O)c2ccccc2)C1c1ccccc1 (configuration not stated),5.6,0.0,44.2*,-7.5,-3.3,0.3,8.1,2.7%
SMILES,TRPV1 PAM,TRPML1 ag,TRHR enhancer-1,TRPML1 inh,TRPV1 ag,TRHR agonist-1,TRHR enhancer-2,TRHR agonist-2
COc1ccc(OC)c(N(C)S(=O)(=O)c2ccc3c(c2)NC(=O)CC(=O)N3)c1,x,-0.3,20.6,6.1,x,1.0,x,x
Cc1cc(NC(=O)CCN2CCC(C(N)=O)CC2)ccc1Br,1.8,0.2,6.5,9.3,-1.6,-0.9,x,x
Nc1ccc(C(=O)OCC(=O)NC(=O)c2ccccc2)cc1[N+](=O)[O-],-0.8,1.9,54.9*,2.5,0.6,4.0,-4.9,6.2%
COc1ccc2nc3ccccc3nc2c1,28.0,x,48.9*,x,-0.9,1.0,-0.9,1.6%
COc1ccc(Cn2ccn(Cc3cccc(Cl)c3)c(=O)c2=O)cc1,x,0.2,10.8,7.7,x,0.2,x,x
O=C(O[C@H]1[C@H](Cc2ccccc2)NS(=O)(=O)[C@H]2CC3C=C[C@]12O3)c1ccc(Br)cc1,x,-0.2,x,x,x,x,x,x
O=C(Nc1ccccc1C(=O)O)c1cc(S(=O)(=O)N2CCOCC2)c(Br)s1,-13.6,2.0,44.7*,9.9,2.9,-0.6,4.1,-0.5%
CCCCCCCCCOC(=O)CNc1nc(C#N)nc(NCC(=O)OCCCCCCCCC)n1,x,-0.2,x,x,x,x,x,x
CCc1ccccc1NC(=O)c1ccc2c(O)c(S(=O)(=O)c3ccc(OC)cc3)c(=O)[nH]c2c1,2.2,0.5,-7.0,33.6,-9.8,1.1,x,x
Cc1ccc(C(=O)c2cn(Cc3cccc(Cl)c3)c3nc(C)ccc3c2=O)cc1,x,-0.5,4.1,13.5,x,-0.4,x,x
CCCn1c(N)c(C(=O)CSc2nncs2)c(=O)[nH]c1=O,-3.9,-1.1,41.0*,10.4,-1.3,0.0,-0.2,-0.6%
